Laboratory results from PubChem BioAssay AID686978 (National Center for Advancing Translational Sciences (NCATS), 2013).
Screen size: about 420,000 compounds; about 64,000 (15%) were called active. Another 27% or so got no clear call; they are omitted. A selection follows. A number with no mark means an inactive call. Calls come from the whole dose curve; as a rule, active = well fitted inhibition curve with a large enough effect; inconclusive = small, poorly fitted or top-dose-only effect; inactive = flat fitted curve, though single readings scatter.

Assay: qHTS for Inhibitors of human tyrosyl-DNA phosphodiesterase 1 (TDP1): qHTS in cells in absence of CPT; note: nearly all actives have a fitted effect of over 55% in size
Conditions: DT40 Tdp1-/- hTDP1 cells, no CPT, ATP luminescence, 48 h; activity change, negative = growth inhibition: at 46.2 µM (top of the series)
Outline: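 Compound effects on proliferation are scored in DT40 Tdp1-/-;hTDP1 cells in the absence of CPT. ATP levels (CellTiter-Glo luminescence) are recorded after a ≥48 hr, 37 °C incubation.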
% is set by controls: 0 for no effect and ±100 for the full control effect; potency is the fitted concentration of half-maximal effect.

| Compound | activity change, negative = growth inhibition [%] | Potency |
| --- | --- | --- |
| O=C1c2ccccc2C(=O)C1c1ccccc1F | -1.5 |  |
| COC(=O)c1ccc(C(=O)OC)c(NC(=S)N2CCN(c3ccc(F)cc3)CC2)c1 | -22.4 |  |
| COc1cc(NC(=O)c2[nH]cnc2C(N)=O)cc(C(=O)Nc2cccc(C(F)(F)F)c2)c1 |  | 18.4 µM (active) |
| CCCCc1nc2c(=O)[nH]c3ccccc3c2o1 | -13.7 |  |
| Cc1[nH]c(C)c(S(=O)(=O)N2CCC(C)CC2)c1C(=O)N1CCCC1 | 3.3 |  |
| COc1ccc(-n2c(C)nn(CC3CC3)c2=O)cc1 | 10.3 |  |
| Cc1ccc(S(=O)(=O)N2CCOCC2)cc1C(=O)OC1CCCCC1=O (stereo not given) | -18.6 |  |
| Cc1cc(N2CCN(Cc3ccc4c(c3)OCO4)CC2)n2ncnc2n1 | -17.8 |  |
| COc1ccc(C(=O)Nc2cccnc2)cc1C(=O)Nc1cccnc1 | -5.19 |  |
| Cc1ccccc1CNC(=O)CCCn1nc(C)c2sc3ccccc3c2c1=O |  | 20.6 µM (active) |
| CN(C)c1nc(NN)nc(Nc2ccc(F)cc2)n1 | -27 |  |
| Cn1c(N)c(C(=O)COC(=O)c2ccccc2NCc2ccco2)c(=O)n(C)c1=O | -17.3 |  |
| Fc1cccc(Cc2noc(CN3CCN(c4cnccn4)CC3)n2)c1 | -6.03 |  |
| CCOc1ccc(NC(=S)N2CCC(N(C)CC3CCCO3)CC2)cc1 (stereo not given) | 1.02 |  |
| CCCCN1C(=O)C(=O)N(CC(=O)Nc2cccc(C(C)=O)c2)C1=O | 12.5 |  |
| NC(Cc1ccc(F)cc1)c1csc(Nc2nncc3ccccc23)n1 (stereo not given) |  | 4.11 µM (active) |
| C=CCNC(=O)c1ccc(C)c(Br)c1 | -20.1 |  |
| Cn1nc(C(F)(F)F)c(-c2ccc(F)cc2)c1NC(=O)CSCC(=O)O | 4.22 |  |
| O=C(O)CCCC(=O)Nc1ccc(Oc2cccc(C(F)(F)F)c2)nc1 | -10.7 |  |
| Cn1c(C(=O)NCCCN2CCCCC2)cc2sccc21 | -27.6 |  |
| CC(C)Oc1c(Br)cc(Br)cc1/C=N/NC(N)=S |  | 5.8 µM (active) |
| CCOC(=O)c1c(S(=O)(=O)N2CCCC(C(=O)NCc3ccc(F)cc3)C2)c(C)n(CC)c1C (stereo not given) | -20.8 |  |
| CC(C)C[C@H](NC(=O)[C@@H]1O[C@H]1C(=O)O)C(=O)NCCCCN=C(N)N | 7.11 |  |
| CCc1cc(C(=O)Nc2nnc(C3CC3)s2)sc1C | 10.3 |  |
| COc1ccc(/C=C/c2noc(-c3ccccc3O)n2)cc1OC | -20.9 |  |

| Compound | activity change, negative = growth inhibition [%] | Potency |
| --- | --- | --- |
| Cc1ccc(CCNC(=O)c2ccc(CS(=O)(=O)Cc3cccc(C)c3)o2)cc1 |  | 18.4 µM (active) |
| CC1=C2C(=O)OC(c3ccoc3)C2(C)CCC1 (stereo not given) | -12.7 |  |
| CNC[C@@H]1Oc2c(NS(C)(=O)=O)cccc2C(=O)N([C@@H](C)CO)C[C@H]1C | -0.631 |  |
| O=C(COc1ccc(S(=O)(=O)N2CCOCC2)cc1Cl)N1CCOCC1 | -24.9 |  |
| O=P(O)(O)C(O)c1ccc2ccccc2c1 (stereo not given) | 8.08 |  |
| CC[C@]12c3[nH]c4ccc(OC)cc4c3CCN1C(=O)C(CC(=O)NCc1ccco1)C[C@@H]2C(=O)N1CCN(C(=O)C2CC2)CC1 (stereo not given in full) | -14.6 |  |
| COc1c(F)c(F)c(C(=O)O)c(Nc2ccccc2C)c1F |  | inactive |
| Cc1ccc(-c2nn(CCC(=O)Nc3ccc(Cl)c(Cl)c3)c(=O)c3ccccc23)cc1 |  | 23.1 µM (active) |
| CC(C)CCNC(=O)CSc1nc2ccccc2nc1Cc1ccc(Cl)cc1 | 2.89 |  |
| COc1ccc(-c2nc(CS(=O)CC(=O)NCc3cccnc3)c(C)o2)cc1OC (stereo not given) | -1 |  |
| Cc1cc(C(=O)NNS(=O)(=O)c2ccccc2C(F)(F)F)nn1C(C)(C)C |  | inactive |
| O=C(NC1CCN(C(=S)Nc2ccc(Cl)cc2)CC1)C1CCCCC1 | -2.42 |  |
| O=C(NC(=O)c1ccc(Cl)c(Cl)c1)OC1CCS(=O)(=O)C1 (stereo not given) | -4.5 |  |
| CN1OC[C@@H]2CN(C(=O)c3cccc4ccccc34)[C@H](c3ccc(N4CCCCC4)cc3)C[C@@H]21 | 0.0679 |  |
| Cc1cc(N(C)C)cc(C)[n+]1[O-] | -2.53 |  |
| COCCNC(=O)C1CCCN(Cc2ccccc2Cl)CC1 (stereo not given) | -3.91 |  |
| O=C(NCc1ccc2c(c1)OCO2)C(=O)NCC1OCCN1S(=O)(=O)c1ccc(F)cc1 (stereo not given) | -8.46 |  |
| Cc1nc(NC(=O)C23CCC(C)(C(=O)O2)C3(C)C)sc1C (stereo not given) | -3.52 |  |
| CC1=Nn2c(nnc2-c2ccccc2)SC1 | -23.9 |  |
| CCOc1ccc(-c2ccc(SCC(=O)N3CCOCC3)nn2)cc1 | 2.68 |  |
| COc1cc2c(cc1OC)C(c1ccncc1)CC(=O)N2 (stereo not given) | 18.7 |  |
| CN1CCN(S(=O)(=O)c2ccc(Nc3ccc(F)cc3)nc2)CC1 | -2.36 |  |
| CCCOC(=O)c1[nH]c2c(c1C)C(=O)CC(c1cccs1)C2 (stereo not given) |  | 0.58 µM (active) |
| CCOc1ncccc1C(=O)OCC(=O)N1c2ccccc2CC1C (stereo not given) | -1.22 |  |
| CCCCC(=O)NC(c1ccc(OC)c(OC)c1)c1ccc2cccnc2c1O (stereo not given) |  | 3.26 µM (active) |
